According to the supplement of paper PMC3334620:
Whole data set: some 33,000 sequences, median “E-score (-0.5 to 0.5)” near -0.053, cut for the highest 2% near 0.37. Many of the other results were omitted from the sample, so the highest values are more common in it than they were.

The sequences below were run against Hap1 (UniProt P0CE41) (assay: PBM E-score (8-mer binding enrichment) (E-score (-0.5 to 0.5)); higher = stronger / more preferred TF binding). Conditions: protein concentration: 200 nM; construct: GST-DNA-binding domain.
UniProt P0CE41, sequence (P0CE41 whole entry, the tested form may be a part): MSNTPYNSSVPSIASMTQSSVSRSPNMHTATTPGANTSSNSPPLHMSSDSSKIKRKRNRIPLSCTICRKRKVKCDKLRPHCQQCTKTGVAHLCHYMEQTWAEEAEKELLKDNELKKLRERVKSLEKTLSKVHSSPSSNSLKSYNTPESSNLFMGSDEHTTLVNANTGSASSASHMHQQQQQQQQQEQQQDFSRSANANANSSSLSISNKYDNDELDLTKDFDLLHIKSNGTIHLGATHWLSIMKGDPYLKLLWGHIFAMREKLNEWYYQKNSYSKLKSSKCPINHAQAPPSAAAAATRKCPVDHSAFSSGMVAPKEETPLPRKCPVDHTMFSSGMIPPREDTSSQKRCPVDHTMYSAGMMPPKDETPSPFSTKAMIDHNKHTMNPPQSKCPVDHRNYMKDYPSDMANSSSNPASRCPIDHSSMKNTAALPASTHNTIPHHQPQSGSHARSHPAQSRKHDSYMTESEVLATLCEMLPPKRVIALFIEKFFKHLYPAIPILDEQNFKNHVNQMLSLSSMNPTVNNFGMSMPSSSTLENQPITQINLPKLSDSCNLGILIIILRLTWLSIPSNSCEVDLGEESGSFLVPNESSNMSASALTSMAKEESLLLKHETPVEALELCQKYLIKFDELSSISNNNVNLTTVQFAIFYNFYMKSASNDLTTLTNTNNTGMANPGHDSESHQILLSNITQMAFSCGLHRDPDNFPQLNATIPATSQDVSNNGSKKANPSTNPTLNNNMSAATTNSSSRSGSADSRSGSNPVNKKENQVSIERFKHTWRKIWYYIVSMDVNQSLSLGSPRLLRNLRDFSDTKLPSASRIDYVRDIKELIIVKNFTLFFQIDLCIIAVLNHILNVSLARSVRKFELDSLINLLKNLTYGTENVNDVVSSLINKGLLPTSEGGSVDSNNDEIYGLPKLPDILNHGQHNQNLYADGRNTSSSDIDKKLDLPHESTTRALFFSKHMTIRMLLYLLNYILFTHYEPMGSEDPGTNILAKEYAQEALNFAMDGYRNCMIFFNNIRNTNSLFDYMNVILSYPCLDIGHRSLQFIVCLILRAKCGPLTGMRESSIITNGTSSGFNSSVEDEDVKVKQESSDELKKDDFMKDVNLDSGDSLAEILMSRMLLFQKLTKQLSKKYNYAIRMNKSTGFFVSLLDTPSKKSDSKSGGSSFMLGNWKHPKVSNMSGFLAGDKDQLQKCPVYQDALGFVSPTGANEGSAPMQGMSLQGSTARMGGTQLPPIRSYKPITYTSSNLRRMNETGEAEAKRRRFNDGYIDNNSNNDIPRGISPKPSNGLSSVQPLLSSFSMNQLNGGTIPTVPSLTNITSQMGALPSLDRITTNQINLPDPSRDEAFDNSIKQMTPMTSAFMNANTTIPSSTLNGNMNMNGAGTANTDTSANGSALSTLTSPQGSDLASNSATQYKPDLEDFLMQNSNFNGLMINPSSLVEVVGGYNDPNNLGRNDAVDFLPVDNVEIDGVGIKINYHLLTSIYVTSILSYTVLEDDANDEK
Outline: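 Detection of bound protein used fluorescent anti-GST, with scans normalised by masliner. The proteins were GST-tagged yeast transcription factors applied at about 100-200 nM to universal all-10-mer Agilent arrays made double-stranded by primer extension. Each ungapped eight-base word, pooled with its reverse complement, was scored with an E-score from the Universal PBM Analysis Suite.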
In the case of AGGACAAA, the “PBM E-score” value is reported as -0.016.
In the case of GAATCCGC, the “PBM E-score” value is reported as 0.179.
AGTCCAAA was tested, and the “PBM E-score” value was -0.119.
AATCCGAT was tested, and the “PBM E-score” value was 0.401.
In the case of CGGAGAAA, the “PBM E-score” value is reported as 0.413.
ACTCCGTA was tested, and the “PBM E-score” value was 0.244.
With GACGGGGC the “PBM E-score” value was 0.0768.
In the case of ACGGACAC, the “PBM E-score” value is reported as 0.278.
In the case of GGGCCCGA, the “PBM E-score” value is reported as 0.317.
For AATCCGCA, the “PBM E-score” value was 0.247.
With CGGAGATC the “PBM E-score” value was 0.411.
With GGTCCGAA the “PBM E-score” value was 0.434.
For TCAAAAGA, the “PBM E-score” value was -0.152.
In the case of ACTAGACC, the “PBM E-score” value is reported as 0.0797.
In the case of ACTCCGCA, the “PBM E-score” value is reported as 0.156.
With AACGATAT the “PBM E-score” value was -0.0547.
In the case of AGGGCATA, the “PBM E-score” value is reported as -0.102.
CTCCGGAG was tested, and the “PBM E-score” value was 0.467.
GTACCGCA was tested, and the “PBM E-score” value was 0.236.
CGGGCGAC was tested, and the “PBM E-score” value was 0.304.
CCCCGACA was tested, and the “PBM E-score” value was 0.302.
With CCGGACAC the “PBM E-score” value was 0.351.
CTTCCGGC was tested, and the “PBM E-score” value was 0.275.
With ATATCTTC the “PBM E-score” value was 0.152.
ATTTCCAA was tested, and the “PBM E-score” value was 0.0623.
With CCAGTGCG the “PBM E-score” value was 0.0478.
In the case of CCGGGGGA, the “PBM E-score” value is reported as 0.343.
In the case of CGCGCCGA, the “PBM E-score” value is reported as 0.317.
With AGGACGAA the “PBM E-score” value was 0.128.
With ACCGATCT the “PBM E-score” value was 0.274.
GGATTTAA was tested, and the “PBM E-score” value was 0.444.
In the case of CAATCGGA, the “PBM E-score” value is reported as 0.394.
In the case of CGGAGCTA, the “PBM E-score” value is reported as 0.443.
GTGGCGGA was tested, and the “PBM E-score” value was 0.136.
For ACCTTGCC, the “PBM E-score” value was -0.132.
GCATCTTA was tested, and the “PBM E-score” value was -0.0356.
In the case of CGCTAGCG, the “PBM E-score” value is reported as 0.0545.
In the case of CGGATTAG, the “PBM E-score” value is reported as 0.305.
With AATCCGCT the “PBM E-score” value was 0.243.
With CTACGGAA the “PBM E-score” value was 0.17.
With CACGCTAA the “PBM E-score” value was -0.0232.
ATCCCGGC was tested, and the “PBM E-score” value was 0.339.
For AGGATTTC, the “PBM E-score” value was 0.0343.
In the case of ATTTTGGA, the “PBM E-score” value is reported as 0.147.
For AACCGGTA, the “PBM E-score” value was 0.331.
In the case of ATCGGTCC, the “PBM E-score” value is reported as 0.374.
ACTTCTAG was tested, and the “PBM E-score” value was -0.146.
In the case of CGGGCCTA, the “PBM E-score” value is reported as 0.383.
In the case of GACCGGAC, the “PBM E-score” value is reported as 0.41.
For CCGAGCGG, the “PBM E-score” value was 0.395.
For AAACCCGA, the “PBM E-score” value was 0.439.
GGGCCGAC was tested, and the “PBM E-score” value was 0.312.
CGCGTAAA was tested, and the “PBM E-score” value was 0.188.
In the case of AGTCTTCC, the “PBM E-score” value is reported as -0.0885.
With CTACCGCA the “PBM E-score” value was 0.108.
In the case of CTTTCGTA, the “PBM E-score” value is reported as -0.158.
For CGGAGGAA, the “PBM E-score” value was 0.375.
For CATCGGAC, the “PBM E-score” value was 0.401.
CCCGGGCA was tested, and the “PBM E-score” value was 0.376.
In the case of GATCCGCC, the “PBM E-score” value is reported as 0.29.
In the case of AGCGCCAT, the “PBM E-score” value is reported as -0.113.
GCGGAGTA was tested, and the “PBM E-score” value was 0.25.
In the case of CGGACCGC, the “PBM E-score” value is reported as 0.367.
CGGGGTTA was tested, and the “PBM E-score” value was 0.485.
In the case of GCAAGGAC, the “PBM E-score” value is reported as -0.115.
With CGAAAGAG the “PBM E-score” value was 0.0191.
With GTTCGATA the “PBM E-score” value was 0.0968.
CCGATCGA was tested, and the “PBM E-score” value was 0.325.
For GGATTTAC, the “PBM E-score” value was 0.415.
In the case of ATCCGGTC, the “PBM E-score” value is reported as 0.329.
CACCGATG was tested, and the “PBM E-score” value was 0.196.
In the case of CCGACGGA, the “PBM E-score” value is reported as 0.386.
For AATCGCGC, the “PBM E-score” value was 0.135.
For GGCCGCGA, the “PBM E-score” value was 0.0621.
With GCGCCCGC the “PBM E-score” value was 0.0873.
CCGGAGCG was tested, and the “PBM E-score” value was 0.359.
In the case of AGCGGACA, the “PBM E-score” value is reported as 0.326.
With AATTCGGA the “PBM E-score” value was 0.414.
CTCGCCGA was tested, and the “PBM E-score” value was 0.276.
With ACGGGTTA the “PBM E-score” value was 0.0135.
In the case of GAGCGTTA, the “PBM E-score” value is reported as -0.121.
For ATTGGTTA, the “PBM E-score” value was -0.094.
With AAACTCCT the “PBM E-score” value was -0.1.
For AGATATCG, the “PBM E-score” value was 0.315.
For GGGCCGAA, the “PBM E-score” value was 0.311.
GAGGCATA was tested, and the “PBM E-score” value was 0.00364.
With CAGATACG the “PBM E-score” value was 0.0074.
With GCGGCAAA the “PBM E-score” value was 0.202.
For AACGGACA, the “PBM E-score” value was 0.369.
AAACGCCG was tested, and the “PBM E-score” value was 0.402.
For TCCGCCGA, the “PBM E-score” value was 0.425.
In the case of ATGGCAGA, the “PBM E-score” value is reported as 0.089.
AACCGGTG was tested, and the “PBM E-score” value was 0.329.
In the case of AAGAAGGA, the “PBM E-score” value is reported as -0.21.
ACGGCCGT was tested, and the “PBM E-score” value was 0.373.
For ATCTGCGC, the “PBM E-score” value was 0.00257.
With AGCCGGGG the “PBM E-score” value was 0.268.
With TCCCCGAA the “PBM E-score” value was 0.335.
AAGCCGAG was tested, and the “PBM E-score” value was 0.372.
With GCTCTAAC the “PBM E-score” value was 0.0397.
ATCTAAGC was tested, and the “PBM E-score” value was -0.0574.
In the case of AATTCGGG, the “PBM E-score” value is reported as 0.287.
CAGATAGG was tested, and the “PBM E-score” value was -0.142.
GTTCGGTA was tested, and the “PBM E-score” value was 0.249.
In the case of CAGTTCGA, the “PBM E-score” value is reported as -0.156.
With CCGTCCGC the “PBM E-score” value was 0.231.
With AGAGATAA the “PBM E-score” value was 0.00783.
CAAGTCCC was tested, and the “PBM E-score” value was -0.181.
With AACGATAC the “PBM E-score” value was -0.2.
With CCGTCAAA the “PBM E-score” value was 0.114.
For GGAAGACC, the “PBM E-score” value was 0.0832.
In the case of CGGGTGGC, the “PBM E-score” value is reported as 0.152.
AAGCGTAC was tested, and the “PBM E-score” value was -0.292.
CCGAAAGA was tested, and the “PBM E-score” value was 0.319.
For AATCGCCC, the “PBM E-score” value was 0.0407.
GGGAAACA was tested, and the “PBM E-score” value was 0.112.
In the case of AATGTCCG, the “PBM E-score” value is reported as 0.443.
With GGGCTATA the “PBM E-score” value was -0.0464.
With ACTACGCC the “PBM E-score” value was -0.098.
GTAGGGAC was tested, and the “PBM E-score” value was -0.0187.
For ACTTGGTG, the “PBM E-score” value was -0.25.
With CTAGAGGA the “PBM E-score” value was -0.241.
With AGCGATAA the “PBM E-score” value was 0.284.
With AATATATC the “PBM E-score” value was 0.26.
GTCGGAGA was tested, and the “PBM E-score” value was 0.355.
AGTTGAGC was tested, and the “PBM E-score” value was -0.188.
With CAGAAGCC the “PBM E-score” value was -0.0458.
With CTACGGAG the “PBM E-score” value was 0.32.
In the case of AAACCACG, the “PBM E-score” value is reported as -0.0117.
In the case of CCGATAAC, the “PBM E-score” value is reported as 0.447.
With ATCGCCCA the “PBM E-score” value was -0.0821.
CGGGGATA was tested, and the “PBM E-score” value was 0.475.
For ACCTGCCG, the “PBM E-score” value was -0.0501.
GGTTCGGA was tested, and the “PBM E-score” value was 0.373.
For ACGGGGAT, the “PBM E-score” value was 0.383.
CCCAGAGA was tested, and the “PBM E-score” value was -0.226.
AACCCCGC was tested, and the “PBM E-score” value was 0.371.
For CGCGGACA, the “PBM E-score” value was 0.335.
With CTTTCTTA the “PBM E-score” value was -0.125.
AACCGAGT was tested, and the “PBM E-score” value was 0.157.
ATTCGGCC was tested, and the “PBM E-score” value was 0.375.
For CACCCCGG, the “PBM E-score” value was 0.264.
With CTCCGAAC the “PBM E-score” value was 0.415.
GCCGGGCC was tested, and the “PBM E-score” value was 0.221.
With ACTGGGGA the “PBM E-score” value was -0.016.
With CAGATATC the “PBM E-score” value was 0.199.
For CGGCGTTA, the “PBM E-score” value was 0.476.
For CGAGCAAG, the “PBM E-score” value was -0.182.
For CTAGATGC, the “PBM E-score” value was -0.224.
ACCGAGAA was tested, and the “PBM E-score” value was 0.271.
In the case of AAGTTATT, the “PBM E-score” value is reported as 0.0401.
CGTCCAAG was tested, and the “PBM E-score” value was -0.111.
In the case of GCCGAGGA, the “PBM E-score” value is reported as 0.294.
For AGCGGAAA, the “PBM E-score” value was 0.318.
In the case of CGGTTTAA, the “PBM E-score” value is reported as 0.168.
AACTCAGG was tested, and the “PBM E-score” value was -0.116.
In the case of CCTCCGAC, the “PBM E-score” value is reported as 0.28.
With AACTATGG the “PBM E-score” value was -0.0562.
In the case of ACAATGAA, the “PBM E-score” value is reported as -0.165.
With GTGAGCAC the “PBM E-score” value was -0.232.
AGTTATCG was tested, and the “PBM E-score” value was 0.382.
In the case of AGCCGATC, the “PBM E-score” value is reported as 0.245.
For AGACGCGG, the “PBM E-score” value was 0.0872.
In the case of ATGTACTA, the “PBM E-score” value is reported as -0.14.
For AGTCCGGA, the “PBM E-score” value was 0.452.
With ATCGTCCC the “PBM E-score” value was 0.0149.
CGTGAAAC was tested, and the “PBM E-score” value was -0.0905.
ATATCGTA was tested, and the “PBM E-score” value was 0.11.
In the case of CGCCGCGA, the “PBM E-score” value is reported as 0.213.
In the case of ATTCCGTG, the “PBM E-score” value is reported as 0.294.
In the case of ACGGTAGG, the “PBM E-score” value is reported as -0.0364.
In the case of CGCTACGA, the “PBM E-score” value is reported as 0.111.
With ACTGAGCG the “PBM E-score” value was -0.284.
For ACTCGGCG, the “PBM E-score” value was 0.259.
CCGTCCTA was tested, and the “PBM E-score” value was -0.104.
